The source of these data is PubChem BioAssay (NCI).

What all share (experiment): NCI-60 one-dose screen, 48 h (100 = growth as untreated, 0 = no growth, -100 = all killed)
Common to all, as to conditions: 10 µM unless noted

In assay [1] the test system is EKVX NSCLC.
The test system of assay [2] is SN12C renal.
The test system of assay [3] is UO-31 renal.
In assay [4] the test system is TK-10 renal.
The subject of assay [5] is ACHN renal.
The test system of assay [6] is CAKI-1 renal.
The subject of assay [7] is A498 renal.
The test system of assay [8] is CCRF-CEM leukemia.
Assay [9] has as its system MOLT-4 leukemia.
Assay [10] has as its system SR leukemia.

This is part of a sample that, as a whole, favours compounds with a hit. Of some 83,000 tested, about 20% had one in any assay.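 How to read the values: 0–100, growth inhibition (40 = 60% inhibited); 0, no net growth; -100 to 0, cell death (-40 = 40% of starting cells died; -100 = all dead).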 The source made the active and inactive calls. The calls were made as follows: active = growth percent below 10; inactive = the rest.

Take `COc1ccc(CCN2C(=O)CCSC2=S)cc1OC`: the growth is 97.4% (inactive) in assay [1]; 92.3% (inactive) in [2]; 79.2% (inactive) in assay [3]; 61.4% (inactive) in assay [4]; 102% (inactive) in [5]; 95.2% (inactive) in [6]. Besides, the growth in assay [7] was 99.3% (inactive); in assay [8] it was 73.6% (inactive); in assay [9], 100% (inactive); in assay [10], 33.2% (inactive).

As to `O=C1/C(=C/c2cccc(O)c2)COc2ccc(O)cc21`, the growth was 93.9% (inactive) in [1]; 73.8% (inactive) in assay [2]; 79.6% (inactive) in assay [3]; 130% (inactive) in assay [4]; 67.3% (inactive) in assay [5]; 95.3% (inactive) in assay [6]. Moreover, the growth in assay [7] is 117% (inactive); in assay [8], 8.33% (active); in assay [9] it was 33.3% (inactive); in [10], 10.5% (inactive).

On to `COc1ccc(/C(C#N)=C/c2nc3c(N4CCOCC4)nc(Cl)nc3n2C)cc1OC`, for which the growth in assay [1] was 20.1% (inactive); in [2], 11.2% (inactive); in [3], -92.9% (active); in assay [4], -21.1% (active); in assay [5], -51.3% (active); in assay [6] it was -14.2% (active). For the same compound, the growth is -27.8% (active) in assay [7], 11.8% (inactive) in assay [8], 2.05% (active) in assay [9] and 17.7% (inactive) in assay [10].

Turning to `Cc1ccc2cccc(Oc3ccc(Nc4ncnc5onc(-c6ccccc6)c45)cc3)c2n1`, the growth in assay [1] was 85.5% (inactive); in [2] it was 83.9% (inactive); in assay [3], 55.6% (inactive); in assay [4] it was 86.6% (inactive); in assay [5], 80.1% (inactive); in assay [6], 89.2% (inactive). Also, the growth in assay [7] was 13% (inactive); in [8], 80.7% (inactive); in assay [9] it was 72.2% (inactive); in assay [10], 67% (inactive).

In the case of `Cc1nc(Nc2cn[nH]c2C(=O)Nc2ccc(CN3CCN(C)CC3)cc2)c2ccsc2n1`, the growth in assay [1] is 106% (inactive); in [2], 75.4% (inactive); in assay [3] it was 59.6% (inactive); in assay [4] it was 114% (inactive); in assay [5] it was 92.8% (inactive); in assay [6], 61.5% (inactive). Besides, the growth in [7] was 66.7% (inactive); in assay [8], 40.5% (inactive); in [9] it was 45.8% (inactive); in [10], 5.46% (active).

In the case of `O=C1/C(=C\c2ccc[nH]2)c2ccccc2N1c1ccccc1`, the growth in assay [1] is 47.7% (inactive); in assay [2], 89.1% (inactive); in [3] it was 93.2% (inactive); in assay [4], 102% (inactive); in assay [5], 92.2% (inactive); in [6], 92% (inactive). For the same compound, the growth in [7] is 101% (inactive); in assay [8], 99.2% (inactive); in assay [9], 102% (inactive); in assay [10], 139% (inactive).

In the case of `COc1cc(C2CC(c3ccc(Nc4nc(NCCO)nc(N5CCOCC5)n4)cc3)=NN2c2cc(Cl)cc(Cl)c2)cc(OC)c1OC` (stereo not given), the growth is 55.5% (inactive) in assay [1]; 65.5% (inactive) in assay [2]; 42% (inactive) in [3]; 93.3% (inactive) in [4]; 47.6% (inactive) in assay [5]; 46.4% (inactive) in assay [6]. In addition, the growth is 52% (inactive) in assay [7], 48% (inactive) in assay [8], 33.2% (inactive) in assay [9] and 23.2% (inactive) in [10].

For the compound `O=C(NCc1ccco1)C1CN(c2ccc(Cl)cc2)N(c2ccc(Cl)cc2)C1=O` (stereo not given), the growth in assay [1] was 65.5% (inactive); in assay [2] it was 62.9% (inactive); in [3], 42.7% (inactive); in [4], 84.2% (inactive); in assay [5] it was 63.5% (inactive); in [6], 41.1% (inactive). Further, the growth in [7] is 38.2% (inactive); in assay [8], 32.3% (inactive); in assay [9], 28.3% (inactive); in [10], 36.7% (inactive).

Regarding `CC1(O)COCCCCOc2c(CN)cccc2NC(=O)c2nc(cnc2N)-c2ccc(cc2)S(=O)(=O)C(C)(C)C1` (stereo not given), the growth is -58% (active) in assay [1]; -81.1% (active) in assay [2]; -97.5% (active) in assay [3]; -36.2% (active) in assay [4]; -99.2% (active) in assay [5]; 39.4% (inactive) in [6]. Besides, the growth in assay [7] is -34.4% (active); in [8] it was 5.36% (active); in [9] it was -15.6% (active); in assay [10] it was 8.92% (active).

For `Cc1c(-c2noc(-c3ccc([N+](=O)[O-])cc3)n2)no[n+]1[O-]`, the growth is 65.2% (inactive) in assay [1]; 98.3% (inactive) in assay [2]; 78.4% (inactive) in assay [3]; 153% (inactive) in assay [4]; 89.2% (inactive) in [5]; 83.8% (inactive) in assay [6]. In addition, the growth was 117% (inactive) in assay [7], 101% (inactive) in assay [8], 101% (inactive) in [9] and 103% (inactive) in assay [10].

In the case of `Nc1nc2c(ncn2[C@@H]2O[C@H](CS)[C@@H](O)[C@H]2O)c(=O)[nH]1`, the growth in assay [1] is 95.8% (inactive); in assay [2], 97.2% (inactive); in assay [3] it was 93% (inactive); in assay [4] it was 96.3% (inactive); in assay [5], 99.8% (inactive); in assay [6], 94.5% (inactive). Besides, the growth in [7] was 99.9% (inactive); in assay [8], 100% (inactive); in [9], 99% (inactive); in assay [10], 101% (inactive).
